Potency and affinity values are given separately. Active and inactive are the calls of the source. Entries that show only a call come without a potency. No rule for the calls is given here.
Target: Protein RecA (Mycobacterium tuberculosis (strain ATCC 25618 / H37Rv)) (UniProt P9WHJ3)
Assay: RecA inhibition, Mycobacterium tuberculosis, GFP plate reader MOA with DTT, confirmatory (AID 493233)
Details: GFP-RecA biochemical assay with DTT; series mostly up to 35 µM

Protein RecA (Mycobacterium tuberculosis (strain ATCC 25618 / H37Rv)), sequence (P9WHJ3 whole entry, looked up): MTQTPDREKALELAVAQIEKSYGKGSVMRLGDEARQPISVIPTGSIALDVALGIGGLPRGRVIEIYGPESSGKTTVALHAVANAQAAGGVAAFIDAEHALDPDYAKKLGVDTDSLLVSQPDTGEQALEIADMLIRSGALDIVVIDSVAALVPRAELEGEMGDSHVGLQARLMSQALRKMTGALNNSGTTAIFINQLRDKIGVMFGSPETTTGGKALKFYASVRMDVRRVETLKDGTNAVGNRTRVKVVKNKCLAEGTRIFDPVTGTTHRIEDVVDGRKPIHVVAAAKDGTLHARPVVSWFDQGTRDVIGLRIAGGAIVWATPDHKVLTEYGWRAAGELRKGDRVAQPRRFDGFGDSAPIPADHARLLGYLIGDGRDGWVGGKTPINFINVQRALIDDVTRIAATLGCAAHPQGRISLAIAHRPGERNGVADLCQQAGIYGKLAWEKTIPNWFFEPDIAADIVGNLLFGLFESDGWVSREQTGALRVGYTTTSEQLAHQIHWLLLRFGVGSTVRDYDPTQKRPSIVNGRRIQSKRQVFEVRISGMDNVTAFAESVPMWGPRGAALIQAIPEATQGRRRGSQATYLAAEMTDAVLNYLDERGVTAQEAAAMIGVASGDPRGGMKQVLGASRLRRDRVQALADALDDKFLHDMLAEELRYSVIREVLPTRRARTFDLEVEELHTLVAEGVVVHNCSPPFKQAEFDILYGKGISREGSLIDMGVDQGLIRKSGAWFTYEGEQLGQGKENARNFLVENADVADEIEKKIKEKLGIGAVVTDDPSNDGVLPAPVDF

Row | Compound | outcome
1 | C/C(=N\NC(=O)c1ccncc1)c1cc2ccccc2oc1=O | inactive
2 | Nc1cn(-c2ccccc2)nc1-c1ccc(F)cc1 | inactive

Source: PubChem BioAssay AID493233 (Broad Institute, 2011)
